# Measurements taken from PMC10812921, “Transcriptional Coactivator BOB1 (OBF1, OCA-B) Modulates the Specificity of DNA Recognition by the POU-Domain Factors OCT1 and OCT2 in a Monomeric Configuration”.
# Experiments:
# POU1 (OCT1 POU domain) = POU1 (OCT1 POU domain) (human, UniProt P14859 260-458); assay: EMSA-SELEX-seq; no BOB1; 20 mM Tris-HCl pH 7.6, 140 mM NaCl, 10% glycerol, 0.5 mM EDTA, 0.05% Triton X-100, 0.1 mg/mL BSA, 0.1 mg/mL poly(dI-dC), 5 mM DTT, room temperature, 20 min; high values mean tight binding; conditions: protein: recombinant; dsDNA, one strand shown
# How it was run: (§1)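 Tagged POU-domain proteins were expressed in E. coli BL21, purified under denaturing conditions and renatured. Then 30 ng was mixed with 300 ng of a PCR-amplified double-stranded random 35-nt library, with or without 28 ng coactivator protein, in 20 μL Tris–HCl pH 7.6 binding buffer for 20 min at RT. Complex bands were cut from native 6% PAGE, eluted and PCR-amplified over four rounds, then Illumina-sequenced. Binding preference is the percentage of sequenced 8-mers matching a motif pattern.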
# POU2 (OCT2 POU domain) = target: T1, POU2 (OCT2 POU domain) (human, UniProt P09086 175-386); assay: as above; conditions: protein: recombinant; dsDNA, one strand shown
# T1 sequence: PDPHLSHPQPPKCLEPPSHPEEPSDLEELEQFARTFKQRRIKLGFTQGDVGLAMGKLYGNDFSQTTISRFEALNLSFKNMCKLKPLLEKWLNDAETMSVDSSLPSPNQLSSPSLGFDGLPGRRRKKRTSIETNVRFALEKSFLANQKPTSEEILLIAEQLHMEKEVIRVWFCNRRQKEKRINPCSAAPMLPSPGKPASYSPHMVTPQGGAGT
# How it was run: as §1
# [1] = target: POU1 (OCT1 POU domain);BOB1 (OBF1, OCA-B) (human;human, UniProt P14859;Q16633 260-458;1-256, |); assay: EMSA-SELEX-seq; with BOB1 (ternary complex band); 20 mM Tris-HCl pH 7.6, 140 mM NaCl, 10% glycerol, 0.5 mM EDTA, 0.05% Triton X-100, 0.1 mg/mL BSA, 0.1 mg/mL poly(dI-dC), 5 mM DTT, room temperature, 20 min; high values mean tight binding; conditions: protein: recombinant;recombinant; copies: 1;1; dsDNA, one strand shown
# How it was run: as §1
# [2] = target: T2, POU2 (OCT2 POU domain);BOB1 (OBF1, OCA-B) (human;human, UniProt P09086;Q16633 175-386;1-256, |); assay: as above; conditions: protein: recombinant;recombinant; copies: 1;1; dsDNA, one strand shown
# T2 sequence 1: T1 sequence
# T2 sequence 2: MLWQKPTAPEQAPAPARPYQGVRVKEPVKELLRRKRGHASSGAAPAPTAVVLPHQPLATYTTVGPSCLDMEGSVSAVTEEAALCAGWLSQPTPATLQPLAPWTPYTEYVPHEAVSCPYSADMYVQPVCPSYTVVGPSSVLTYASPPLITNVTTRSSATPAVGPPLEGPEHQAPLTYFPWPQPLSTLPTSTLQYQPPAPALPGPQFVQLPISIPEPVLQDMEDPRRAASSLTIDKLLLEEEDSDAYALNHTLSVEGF
# How it was run: as §1
# Sequence of POU1 (OCT1 POU domain) (P14859 260-458): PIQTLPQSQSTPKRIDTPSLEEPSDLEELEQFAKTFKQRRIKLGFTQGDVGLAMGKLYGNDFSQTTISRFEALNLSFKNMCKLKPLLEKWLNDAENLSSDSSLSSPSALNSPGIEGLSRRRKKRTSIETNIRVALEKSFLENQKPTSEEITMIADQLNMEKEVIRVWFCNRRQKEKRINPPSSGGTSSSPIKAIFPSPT
Sequence,binding signal (POU1 (OCT1 POU domain)),binding signal (POU2 (OCT2 POU domain)),binding signal [1],binding signal [2]
AGTAGAAT,0.0717 % of ANNNNAAN 8-mers,0.0892 % of ANNNNAAN 8-mers,0.0578 % of ANNNNAAN 8-mers,0.0826 % of ANNNNAAN 8-mers
ACTCCAAG,0.0191 % of ANNNNAAN 8-mers,0.0196 % of ANNNNAAN 8-mers,0.0195 % of ANNNNAAN 8-mers,0.0124 % of ANNNNAAN 8-mers
ATGCGAAC,0.04 % of ANNNNAAN 8-mers,0.0357 % of ANNNNAAN 8-mers,0.0386 % of ANNNNAAN 8-mers,0.0347 % of ANNNNAAN 8-mers
ATTTCAAA,0.0866 % of ANNNNAAN 8-mers,0.0852 % of ANNNNAAN 8-mers,0.103 % of ANNNNAAN 8-mers,0.0751 % of ANNNNAAN 8-mers
ACATTAAG,0.095 % of ANNNNAAN 8-mers,0.0875 % of ANNNNAAN 8-mers,0.0539 % of ANNNNAAN 8-mers,0.0487 % of ANNNNAAN 8-mers
ACTCGAAT,0.0484 % of ANNNNAAN 8-mers,0.0518 % of ANNNNAAN 8-mers,0.0402 % of ANNNNAAN 8-mers,0.0504 % of ANNNNAAN 8-mers
ATCTAAAC,0.0229 % of ANNNNAAN 8-mers,0.0374 % of ANNNNAAN 8-mers,0.0379 % of ANNNNAAN 8-mers,0.0495 % of ANNNNAAN 8-mers
ATTACAAG,0.0515 % of ANNNNAAN 8-mers,0.0875 % of ANNNNAAN 8-mers,0.048 % of ANNNNAAN 8-mers,0.0413 % of ANNNNAAN 8-mers
AGGGAAAA,0.205 % of ANNNNAAN 8-mers,0.119 % of ANNNNAAN 8-mers,0.28 % of ANNNNAAN 8-mers,0.119 % of ANNNNAAN 8-mers
ATAGGAAC,0.0339 % of ANNNNAAN 8-mers,0.0449 % of ANNNNAAN 8-mers,0.0375 % of ANNNNAAN 8-mers,0.0545 % of ANNNNAAN 8-mers
ACGGTAAG,0.0351 % of ANNNNAAN 8-mers,0.0311 % of ANNNNAAN 8-mers,0.0359 % of ANNNNAAN 8-mers,0.0413 % of ANNNNAAN 8-mers
AAGGAAAC,0.0385 % of ANNNNAAN 8-mers,0.0403 % of ANNNNAAN 8-mers,0.0511 % of ANNNNAAN 8-mers,0.038 % of ANNNNAAN 8-mers
ACACTAAG,0.0179 % of ANNNNAAN 8-mers,0.0219 % of ANNNNAAN 8-mers,0.0226 % of ANNNNAAN 8-mers,0.0289 % of ANNNNAAN 8-mers
ACCCTAAT,0.037 % of ANNNNAAN 8-mers,0.0518 % of ANNNNAAN 8-mers,0.0273 % of ANNNNAAN 8-mers,0.0223 % of ANNNNAAN 8-mers
ACCGTAAT,0.0454 % of ANNNNAAN 8-mers,0.0529 % of ANNNNAAN 8-mers,0.0332 % of ANNNNAAN 8-mers,0.0495 % of ANNNNAAN 8-mers
AGCTTAAA,0.037 % of ANNNNAAN 8-mers,0.0437 % of ANNNNAAN 8-mers,0.0258 % of ANNNNAAN 8-mers,0.0421 % of ANNNNAAN 8-mers
ATCGGAAT,0.0717 % of ANNNNAAN 8-mers,0.0869 % of ANNNNAAN 8-mers,0.0581 % of ANNNNAAN 8-mers,0.0768 % of ANNNNAAN 8-mers
ACACCAAA,0.0149 % of ANNNNAAN 8-mers,0.0184 % of ANNNNAAN 8-mers,0.0121 % of ANNNNAAN 8-mers,0.0149 % of ANNNNAAN 8-mers
ATGATAAT,0.513 % of ANNNNAAN 8-mers,0.582 % of ANNNNAAN 8-mers,0.138 % of ANNNNAAN 8-mers,0.135 % of ANNNNAAN 8-mers
AGTGTAAC,0.0217 % of ANNNNAAN 8-mers,0.015 % of ANNNNAAN 8-mers,0.0234 % of ANNNNAAN 8-mers,0.0272 % of ANNNNAAN 8-mers
ATGCAAAT,5.32 % of ANNNNAAN 8-mers,5.41 % of ANNNNAAN 8-mers,8.18 % of ANNNNAAN 8-mers,12.6 % of ANNNNAAN 8-mers
ATCTAAAG,0.0412 % of ANNNNAAN 8-mers,0.0397 % of ANNNNAAN 8-mers,0.0503 % of ANNNNAAN 8-mers,0.0479 % of ANNNNAAN 8-mers
ACTACAAT,0.0309 % of ANNNNAAN 8-mers,0.0282 % of ANNNNAAN 8-mers,0.0285 % of ANNNNAAN 8-mers,0.0338 % of ANNNNAAN 8-mers
ACAGAAAC,0.0278 % of ANNNNAAN 8-mers,0.0259 % of ANNNNAAN 8-mers,0.0269 % of ANNNNAAN 8-mers,0.0231 % of ANNNNAAN 8-mers
AAACTAAC,0.0256 % of ANNNNAAN 8-mers,0.0316 % of ANNNNAAN 8-mers,0.03 % of ANNNNAAN 8-mers,0.0289 % of ANNNNAAN 8-mers
ACTTAAAG,0.0328 % of ANNNNAAN 8-mers,0.0437 % of ANNNNAAN 8-mers,0.0328 % of ANNNNAAN 8-mers,0.0462 % of ANNNNAAN 8-mers
AGCCTAAT,0.0503 % of ANNNNAAN 8-mers,0.0811 % of ANNNNAAN 8-mers,0.0324 % of ANNNNAAN 8-mers,0.038 % of ANNNNAAN 8-mers
AAGACAAT,0.0477 % of ANNNNAAN 8-mers,0.0478 % of ANNNNAAN 8-mers,0.0382 % of ANNNNAAN 8-mers,0.0405 % of ANNNNAAN 8-mers
AAAATAAA,0.153 % of ANNNNAAN 8-mers,0.16 % of ANNNNAAN 8-mers,0.148 % of ANNNNAAN 8-mers,0.105 % of ANNNNAAN 8-mers
AGGGCAAC,0.0214 % of ANNNNAAN 8-mers,0.0219 % of ANNNNAAN 8-mers,0.0172 % of ANNNNAAN 8-mers,0.0173 % of ANNNNAAN 8-mers
